Results on 20 compounds are retold here after PubChem BioAssay (NCATS).

Test [1] is described as follows: Drug repurposing screens with cells derived from glioblastoma tumor samples (AID 1345199). Note: nearly all actives have a fitted effect of over 40% in size. To be noted: GBM patient neurospheres viability, ATP luminescence, 48 h. In short, it runs like this: (§1)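 Primary testing used CD133+ neurospheres from four GBM patients, seven concentrations, 48 h exposure and ATP-based viability; confirmation added three slower-growing patient lines.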

For the next test, the system named is astro (control astrocytes). The description is as above. To be noted: viability, ATP luminescence, 48 h; series mostly up to 45.9 µM. A digest of the protocol:
as §1

Where [2] appears, read: at 45.9 µM (top of the series), tumour line B.
[3] abbreviates: at 45.9 µM (top of the series), tumour line D.
The mark [4] stands for this setting: at 46 µM (top of the series), tumour line A.
Setting [5] is: at 46.1 µM (top of the series), tumour line C.

Where “and” joins values, the source holds several entries; their conditions need not be identical. Identical values can stand only once. Results filed as inconclusive are left out. Values without a mark were called inactive. Calls of active or inactive are those of the source. Calls come from the whole dose curve; as a rule, active = well fitted inhibition curve with a large enough effect; inconclusive = small, poorly fitted or top-dose-only effect; inactive = flat fitted curve, though single readings scatter.
% is set by controls: 0 for no effect and ±100 for the full control effect; potency is the fitted concentration of half-maximal effect.

For the compound `CCCCCCCCCCCC(=O)OCC(O)CO` (stereo not given), the activity, negative = cell killing is -6.19% in test [1] (setting [2]), -1.8% in test [1] (setting [3]), -27.7% in test [1] (setting [4]) and -2.49% in test [1] (setting [5]). The Potency result in the test with astro is “inactive”.
The like results for `CC(=O)O[C@@H]1CC2CCC1(C)C2(C)C` (stereo not given in full) were, in that order, -4.03%, -12.8%, -12.3%, -4.87% and “inactive”.
The like results for `CN[C@@H]1[C@@H](O)[C@@H](O[C@@H]2[C@@H](O)[C@H](O[C@H]3O[C@H](CN)[C@@H](O)[C@H](O)[C@H]3O)[C@@H](N)C[C@H]2NC(=O)C(O)CN)OC[C@]1(C)O` (stereo not given in full) were, in that order, -11%, -1.91%, 4.63%, 1.73% and “inactive”.
The like results for `OC[C@@H](O)C(O)[C@H](O)CO` were, in that order, -10.5%, -11.3%, -25%, 11.8% and “inactive”.
With `C=CC[C@@H]1/C=C(\C)C[C@H](C)C[C@H](OC)[C@H]2O[C@@](O)(C(=O)C(=O)N3CCCC[C@H]3C(=O)O[C@H](/C(C)=C/[C@@H]3CC[C@@H](O)[C@H](OC)C3)[C@H](C)[C@@H](O)CC1=O)[C@H](C)C[C@@H]2OC`, the activity, negative = cell killing in test [1] (setting [2]) was -12.2%; in test [1] (setting [3]), -18.8%; in test [1] (setting [5]), -16.1%. In addition, in test [1] (tumour line A), the Potency was 7.94 µM (active). Moreover, the Potency result with astro is “inactive”.
The matching figures for `c1ccc2cc(C3=NCCN3)ccc2c1`: -16.9%, -20.8%, -24%, 11.2 µM (active) and “inactive”.
On to `CCOC(=S)SSC(=S)OCC`, for which the activity, negative = cell killing in test [1] (setting [2]) is -12.5%; in test [1] (setting [3]), -2.86%; in test [1] (setting [4]), -27.4%; in test [1] (setting [5]), -5.03%. The Potency result with astro was “inactive”.
The like results for `O=P(O)(O)OC[C@H]1O[C@](O)(COP(=O)(O)O)[C@@H](O)[C@@H]1O` were, in that order, -4.16%, -21.7%, -47.3%, -3.41% and “inactive”.
The matching figures for `c1ccc(-n2cnnn2)cc1`: -15%, 5.06%, -23.5%, -0.778% and “inactive”.
The like results for `C=CC(=O)O` were, in that order, -8.62%, -6.79%, -25.8%, -0.506% and “inactive”.
On to `C[C@@H]1C/C=C/C=C/C=C/C=C/[C@H](O[C@@H]2O[C@H](C)[C@@H](O)[C@H](N)[C@@H]2O)C[C@@H]2O[C@](O)(C[C@@H](O)C[C@H]3O[C@@H]3/C=C/C(=O)O1)C[C@H](O)[C@H]2C(=O)O`, for which the activity, negative = cell killing is -13.9% in test [1] (setting [2]), -5.09% in test [1] (setting [3]), -20.3% in test [1] (setting [4]) and -13.5% in test [1] (setting [5]). For the same compound, in the test with astro, the Potency result is “inactive”.
Turning to `CC(C)c1nc(N(C)S(C)(=O)=O)nc(-c2ccc(F)cc2)c1/C=C/C(O)CC(O)CC(=O)O` (stereo not given), the activity, negative = cell killing in test [1] (setting [2]) was -27.3%; in test [1] (setting [5]) it was -19%. For the same compound, the Potency in test [1] (tumour line A) is 3.55 µM (active); in test [1] (tumour line D), 17.8 µM (active); in the test with astro, 10 µM (active).
Turning to `CCCC1C(=O)N2C(N(C)C)=Nc3ccc(C)cc3N2C1=O` (stereo not given), the activity, negative = cell killing in test [1] (at 20 µM (top of the series), tumour line C) is -0.417%; in test [1] (at 21.2 µM (top of the series), tumour line B), -20.8%; in test [1] (at 21.2 µM (top of the series), tumour line D), -11.9%; in test [1] (at 21.3 µM (top of the series), tumour line A) it was -28.1%. Besides, in the test on astro, the Potency entry was “inactive”.
With `CCCCCCCCCCCCOCCCN`, the activity, negative = cell killing was -9.11% in test [1] (setting [2]), 2.93% in test [1] (setting [3]), -39.4% in test [1] (setting [4]) and -14.6% in test [1] (setting [5]). The Potency result in the test on astro is “inactive”.
The matching figures for `C[C@@](Cc1ccc(O)c(O)c1)(NN)C(=O)O`: -16.8%, -8.91%, -39.3%, -14.3% and “inactive”.
The matching figures for `CC1(C)S[C@@H]2[C@H](N3C(=O)C(c4ccccc4)NC3(C)C)C(=O)N2[C@H]1C(=O)O` (stereo not given in full): -8.88%, -1.4%, -5.42%, -5.2% and “inactive”.
The like results for `Cc1c(O)c(=O)ccn1C` were, in that order, -9.32%, -8.06%, -29.8%, -25.3% and “inactive”.
Take `NCCCC[C@H](N)C(=O)O`: the activity, negative = cell killing in test [1] (setting [2]) was -13.6%; in test [1] (setting [3]) it was 9.14%; in test [1] (setting [4]), -18.9%; in test [1] (setting [5]), 9.67%. Also, the Potency result in the test on astro is “inactive”.
Take `CCCCC(CC)CCC(CC(C)C)OS(=O)(=O)O` (stereo not given): the activity, negative = cell killing is -14.6% and -5.66% in test [1] (setting [2]); -13.9% and 2.49% in test [1] (setting [3]); -21.7% and -3.22% in test [1] (setting [4]); -16.9% and 4.88% in test [1] (setting [5]). Moreover, the Potency result in the test on astro is “inactive”.
With `CCCCO`, the activity, negative = cell killing in test [1] (setting [2]) was -10.8%; in test [1] (setting [3]), 1.03%; in test [1] (setting [4]), -9.11%; in test [1] (setting [5]) it was 6.27%. The Potency entry with astro is “inactive”.
